From the supplement of paper PMC12669032

Columns and labels:
Assay in all cases: growth AUC relative to DMSO control (median of replicates) (fraction); higher = more growth (less inhibition), active = hit call of the paper
Details in all cases: 20 µM; 24 h;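 active = AUC reduced over 20% with Padj below 0.05 in at least 2 of 3 replicates; inactive = otherwise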
Akkermansia muciniphila = system: Akkermansia muciniphila
Method in brief: (§1)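 Gut bacterial monocultures were grown anaerobically at 37 °C in mGAM from a starting OD600 of 0.05 with 20 µM compound (1% DMSO), in round-bottom 96-well plates under pierced gas-permeable seals, and OD600 was read hourly for 24 h. With the minimum OD set to 0, area under the growth curve was normalised to the plate median of solvent-only wells, or to row and column medians on the industrial chemical plate. Each value is the median of three biological replicates grown on separate days.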

Bacteroides caccae = system: Bacteroides caccae
Method in brief: as §1

Bacteroides clarus = system: Bacteroides clarus
Method in brief: as §1

Bacteroides dorei = system: Bacteroides dorei
Method in brief: as §1

Bacteroides stercoris = system: Bacteroides stercoris
Method in brief: as §1

[1] = system: Bacteroides thetaiotaomicron
Method in brief: as §1

Bacteroides uniformis = system: Bacteroides uniformis
Method in brief: as §1

[2] = system: Bifidobacterium longum subsp. longum
Method in brief: as §1

Clostridium difficile = system: Clostridium difficile
Method in brief: as §1

Collinsella aerofaciens = system: Collinsella aerofaciens
Method in brief: as §1

Coprococcus comes = system: Coprococcus comes
Method in brief: as §1

Escherichia coli ED1a = system: Escherichia coli ED1a
Method in brief: as §1

Escherichia coli IAI1 = system: Escherichia coli IAI1
Method in brief: as §1

Eubacterium rectale = system: Eubacterium rectale
Method in brief: as §1

[3] = system: Fusobacterium nucleatum subsp. animalis
Method in brief: as §1

Lactobacillus gasseri = system: Lactobacillus gasseri
Method in brief: as §1

Lactobacillus paracasei = system: Lactobacillus paracasei
Method in brief: as §1

Odoribacter splanchnicus = system: Odoribacter splanchnicus
Method in brief: as §1

[4] = system: Parabacteroides distasonis
Method in brief: as §1

Parabacteroides merdae = system: Parabacteroides merdae
Method in brief: as §1

Measured: growth AUC

C=C(C)[C@H]1Cc2c(ccc3c2O[C@@H]2COc4cc(OC)c(OC)cc4[C@@H]2C3=O)O1
inactive: Akkermansia muciniphila 1.07 | Bacteroides caccae 0.985 | Bacteroides clarus 0.897 | Bacteroides dorei 0.947 | Bacteroides stercoris 0.735 | [1] 0.965 | Bacteroides uniformis 0.813 | [2] 1 | Clostridium difficile 1.03 | Collinsella aerofaciens 0.987 | Coprococcus comes 0.986 | Escherichia coli ED1a 1 | Escherichia coli IAI1 1.01 | Eubacterium rectale 0.973 | [3] 1.06 | Lactobacillus gasseri 0.878 | Lactobacillus paracasei 0.954 | Odoribacter splanchnicus 0.917 | [4] 0.935 | Parabacteroides merdae 0.94

Cc1ccccc1C(=O)Nc1cccc(OC(C)C)c1
inactive: Akkermansia muciniphila 0.926 | Bacteroides caccae 1.01 | Bacteroides clarus 0.992 | Bacteroides dorei 1 | Bacteroides stercoris 0.993 | [1] 0.928 | Bacteroides uniformis 0.945 | [2] 1.02 | Clostridium difficile 0.984 | Collinsella aerofaciens 1 | Coprococcus comes 1.02 | Escherichia coli ED1a 0.991 | Escherichia coli IAI1 1 | Eubacterium rectale 0.953 | [3] 0.955 | Lactobacillus gasseri 1.06 | Lactobacillus paracasei 1.01 | Odoribacter splanchnicus 1.03 | [4] 1.04 | Parabacteroides merdae 0.974

O=[N+]([O-])c1ccccc1
inactive: Akkermansia muciniphila 1.11 | Bacteroides caccae 1.01 | Bacteroides clarus 1.02 | Bacteroides dorei 0.97 | Bacteroides stercoris 1.13 | [1] 1.03 | Bacteroides uniformis 1 | [2] 1.06 | Clostridium difficile 1.01 | Collinsella aerofaciens 0.951 | Coprococcus comes 1.03 | Escherichia coli ED1a 1.01 | Escherichia coli IAI1 1.01 | Eubacterium rectale 1.07 | [3] 1.07 | Lactobacillus gasseri 1 | Lactobacillus paracasei 0.994 | Odoribacter splanchnicus 1.08 | [4] 1.03 | Parabacteroides merdae 1.03

CNC(=O)O/N=C(\SC)C(=O)N(C)C
inactive: Akkermansia muciniphila 1.01 | Bacteroides caccae 0.999 | Bacteroides clarus 0.967 | Bacteroides dorei 1.05 | Bacteroides stercoris 1.05 | [1] 0.993 | Bacteroides uniformis 1.01 | [2] 0.957 | Clostridium difficile 0.965 | Collinsella aerofaciens 0.999 | Coprococcus comes 0.971 | Escherichia coli ED1a 0.985 | Escherichia coli IAI1 0.987 | Eubacterium rectale 1 | [3] 0.979 | Lactobacillus gasseri 1.09 | Lactobacillus paracasei 0.883 | Odoribacter splanchnicus 0.975 | [4] 0.99 | Parabacteroides merdae 0.973

Nc1ccc(Cl)cc1Cl
inactive: Akkermansia muciniphila 1.06 | Bacteroides caccae 1 | Bacteroides clarus 1.01 | Bacteroides dorei 1.02 | Bacteroides stercoris 0.97 | [1] 1.03 | Bacteroides uniformis 0.993 | [2] 1.04 | Clostridium difficile 1.03 | Collinsella aerofaciens 1.04 | Coprococcus comes 1.03 | Escherichia coli ED1a 1.01 | Escherichia coli IAI1 1 | Eubacterium rectale 1.01 | [3] 1.11 | Lactobacillus gasseri 1.02 | Lactobacillus paracasei 0.976 | Odoribacter splanchnicus 1.1 | [4] 1.02 | Parabacteroides merdae 1.01

O=C(Nc1ccccc1)N(Cc1ccc(Cl)cc1)C1CCCC1
inactive: Akkermansia muciniphila 0.953 | Bacteroides caccae 0.983 | Bacteroides clarus 0.991 | Bacteroides dorei 0.991 | Bacteroides stercoris 0.972 | [1] 0.964 | Bacteroides uniformis 0.969 | [2] 1.02 | Clostridium difficile 1.03 | Collinsella aerofaciens 0.98 | Coprococcus comes 0.94 | Escherichia coli ED1a 1 | Escherichia coli IAI1 0.99 | Eubacterium rectale 1.03 | [3] 0.985 | Lactobacillus gasseri 1.01 | Lactobacillus paracasei 1.06 | Odoribacter splanchnicus 1.03 | [4] 0.893 | Parabacteroides merdae 0.922

O=C(O)COc1ccc(Cl)cc1Cl
inactive: Akkermansia muciniphila 0.866 | Bacteroides caccae 1.03 | Bacteroides clarus 0.979 | Bacteroides dorei 0.996 | Bacteroides stercoris 0.986 | [1] 1 | Bacteroides uniformis 0.998 | [2] 1 | Clostridium difficile 1.02 | Collinsella aerofaciens 0.988 | Coprococcus comes 1.02 | Escherichia coli ED1a 1.01 | Escherichia coli IAI1 0.991 | Eubacterium rectale 0.943 | [3] 0.947 | Lactobacillus gasseri 1.08 | Lactobacillus paracasei 1.05 | Odoribacter splanchnicus 0.958 | [4] 0.988 | Parabacteroides merdae 0.982

CC1(C(=O)Nc2ccc(O)c(Cl)c2Cl)CCCCC1
inactive: Akkermansia muciniphila 0.827 | Bacteroides caccae 0.986 | Bacteroides clarus 0.954 | Bacteroides dorei 0.995 | Bacteroides stercoris 0.952 | [1] 0.94 | Bacteroides uniformis 0.962 | [2] 0.978 | Clostridium difficile 0.98 | Collinsella aerofaciens 0.995 | Coprococcus comes 0.965 | Escherichia coli ED1a 1.01 | Escherichia coli IAI1 0.991 | Eubacterium rectale 0.973 | [3] 0.915 | Lactobacillus gasseri 1.03 | Lactobacillus paracasei 0.949 | Odoribacter splanchnicus 0.907 | [4] 1.05 | Parabacteroides merdae 0.993
